High-throughput results: PubChem BioAssay, several laboratories
A selection: hits, their analogues and other compounds. The true share with any hit is near 4.1%.
CHT PAM – CHT positive allosteric modulators, primary screen, cell-based, membrane potential dye, choline EC20; AID 488977, 2010; CHT-expressing cells; hits give high values; LV-AA mutant CHT in HEK293 cells; 310,000 tested, 0.49% active; B-score at 10 µM; High affinity choline transporter 1 (Homo sapiens), Q9GZV3;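 active = initial fluorescence not abnormally high and integrated response B-score, plate-corrected, over 3 SD above library mean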
CHT block – inhibitors of human choline transporter CHT | High affinity choline transporter 1 (Homo sapiens), Q9GZV3 | CHT-expressing cells, membrane potential dye, choline response; hits give low values | B-score at 10 µM | 310,000 tested, 0.86% active | AID 488975, 2010;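 active = B-score over 3 SD under the library average, and starting fluorescence ratio not unusually high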;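 also: choline stimulus applied at its EC90 after an EC20 pre-addition; B-score computed on integrated fluorescence ratio after choline addition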
MEKK3 PB1 HTS – modulators of MEKK3-MEK5 PB1 binding, primary screen, biochemical, wildtype MEKK3, multiplex bead flow cytometry, Alexa488-MEK5; Mitogen-activated protein kinase kinase kinase 3 (Homo sapiens), Q99759; bead-based flow cytometry, Alexa488-MEK5 binding to MEKK3; actives lie on both sides; 0 = blocked by unlabeled MEK5, 100 = vehicle; binding response (% of control), % at 10 µM; 290,000 tested, 1.4% active;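 active = binding response more than 3 SD above or below the average of its plate-row segment, actives on both sides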;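 also: Alexa488 bead fluorescence after subtracting the streptavidin-only scavenger bead signal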
Target sequence (Q99759 whole entry, looked up): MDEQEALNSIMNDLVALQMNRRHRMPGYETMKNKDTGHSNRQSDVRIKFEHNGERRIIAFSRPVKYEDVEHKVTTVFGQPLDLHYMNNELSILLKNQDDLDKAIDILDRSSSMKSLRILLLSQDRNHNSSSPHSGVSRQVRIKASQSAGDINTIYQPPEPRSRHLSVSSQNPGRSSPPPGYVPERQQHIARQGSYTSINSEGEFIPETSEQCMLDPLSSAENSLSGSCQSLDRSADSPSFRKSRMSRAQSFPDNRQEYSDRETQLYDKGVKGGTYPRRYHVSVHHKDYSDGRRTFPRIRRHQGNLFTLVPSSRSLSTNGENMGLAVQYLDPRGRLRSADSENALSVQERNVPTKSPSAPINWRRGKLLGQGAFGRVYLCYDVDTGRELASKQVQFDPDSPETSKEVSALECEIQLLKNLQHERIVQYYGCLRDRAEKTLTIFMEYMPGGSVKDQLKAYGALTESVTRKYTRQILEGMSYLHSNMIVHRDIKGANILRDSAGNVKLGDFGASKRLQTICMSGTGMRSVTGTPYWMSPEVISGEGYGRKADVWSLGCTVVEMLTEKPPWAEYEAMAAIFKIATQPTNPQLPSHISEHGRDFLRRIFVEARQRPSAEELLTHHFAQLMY
MEKK2wt PB1 HTS – modulators of MEK5 binding to wildtype MEKK2, primary screen, biochemical, multiplex bead flow cytometry, Alexa488-MEK5. Mitogen-activated protein kinase kinase kinase 2 (Homo sapiens), Q9Y2U5. Alexa488-MEK5 binding to MEKK2 WT; actives lie on both sides. binding response (% of control), % at 10 µM. 290,000 tested, 1.1% active. AID 1531, 2009; in the data active = binding response below about 67% or above about 130%
SUMO Mot1 rescue – yeast Mot1-301 growth rescue at high temperature, primary screen, SUMOylation pathway inhibitor project, S. cerevisiae, ATP luminescence, 38.5C | S. cerevisiae Mot1-301 growth rescue; percent above DMSO median, 100 means doubled | growth rescue, % at 18.8 µM | 320,000 tested, 1% active | AID 2716, 2010;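 active = every valid replicate shows activation above 250% relative to neutral control wells; inactive = the rest, any valid replicate at or below 250%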
MEKK2mut PB1 HTS – MEK5 binding signal on mutant MEKK2 PB1, primary screen, biochemical, multiplex bead flow cytometry, Alexa488-MEK5; Alexa488-MEK5 binding to MEKK2 mutant; percent response, % at 10 µM; 290,000 tested, 0.35% active; AID 1530, 2009; in the data active = percent response above about 24%, passing the limit was not always enough
CHT block conf – CHT inhibitors, confirmation, cell-based, membrane potential dye, duplicate. shares compounds with CHT block. CHT-expressing cells, choline membrane potential dye; LV-to-AA substituted CHT, HEK293 cells. CHT activity remaining % of control (hits give low values), % at 10 µM. 2,400 tested, 70% active. AID 493221, 2011;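 active = choline transporter activity left, mean of duplicates at 10 µM, below buffer-only control mean minus 3 SD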;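 also: depolarization triggered by choline at its EC90 following an EC20 pre-addition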
HEK293 MPD ctr – membrane potential effects in parental HEK293, counter-screen for CHT inhibitor project, cell-based, membrane potential dye; shares compounds with CHT block; choline response; active = decrease or increase beyond buffer ±3SD; membrane potential ratio readout (active if shifted either direction beyond buffer ±3SD; no single direction) at 10 µM; 2,400 tested, 4% active;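 also: parental cells lack the transporter so any hit is non-specific; ratio is peak minus trough fluorescence over baseline after EC90 choline challenge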
Of the large screens only hits and unclear results are named; the others gave an inactive call (follow-up assays come after a bar, where shown).

Fc1cc(Br)ccc1COc1ccc(-c2nnco2)cc1	none
CCOC(=O)N1CCN(C(=O)c2cc(COc3c(F)cccc3F)on2)CC1	none
CN(Cc1ccccc1)C(=O)CN1CCN(C(c2ccccc2)c2ccccc2)CC1	CHT block -8.3 | CHT block conf 52% | HEK293 MPD ctr inactive
COc1ccc(-c2sc(Nc3ccc(F)c(F)c3F)nc2CCC(=O)NN)cc1	CHT block -5.2 | CHT block conf inactive | HEK293 MPD ctr inactive
COc1cccc(CN(C)CC(=O)NNC(=O)c2ccc(Cl)cc2)c1	none
Cc1c(/C=N\NC(=O)c2ccc([N+](=O)[O-])cc2)cnn1C	CHT block -7.7 | CHT block conf inactive | HEK293 MPD ctr inactive
Fc1ccc(-c2cc3nc(-c4ccccc4)cc(N4CCN(CCN5CCOCC5)CC4)n3n2)cc1	none (no result: CHT PAM, CHT block, SUMO Mot1 rescue)
O=C(c1ccc(Br)cc1)N1CCCC(c2nc(-c3cccs3)no2)C1 (configuration not stated)	none
COC(=O)CN1CCN(C(c2ccccc2)c2ccccc2)CC1	none
Cc1cccc(C)c1-n1nnnc1C(C)(C)N1CCN(N=O)CC1	CHT block -7.2 | CHT block conf inactive | HEK293 MPD ctr inactive
CC(=O)c1cccc(OCC(=O)c2cc(C)n(-c3cc(C)on3)c2C)c1	CHT block -5 | CHT block conf 63% | HEK293 MPD ctr inactive
CC1CCN(CCc2nc3cc(NS(=O)(=O)c4ccccc4)ccc3n2C)CC1	CHT block -9.3 | CHT block conf 37% | HEK293 MPD ctr inactive
Cc1ccc(-n2c(C)cc(=O)cc2C)c(C)c1	CHT block -5 | CHT block conf 34% | HEK293 MPD ctr inactive
O=C(COC(=O)c1cn(-c2ccccc2)nc1-c1cccnc1)NC1CC1	none
CCn1nc(C)cc1-c1nnc(Sc2ncc([N+](=O)[O-])s2)n1C	CHT block -6 | CHT block conf 45% | HEK293 MPD ctr inactive
CCc1nn2c(NCCOC)cc(C)nc2c1-c1ccc(F)cc1	CHT block -5.1 | CHT block conf 48% | HEK293 MPD ctr inactive
COCCN(C(=O)C1CC(=O)N(Cc2ccc(C)cc2)C1)c1c(N)n(CC(C)C)c(=O)[nH]c1=O (configuration not stated)	none (no result: CHT PAM, CHT block, MEKK3 PB1 HTS, MEKK2wt PB1 HTS, MEKK2mut PB1 HTS)
Cc1[nH]n(-c2ccccc2)c(=O)c1N=Nc1c(O)cc(S(=O)(=O)N(C)C)c2ccccc12	CHT block -8.5 (no result: MEKK3 PB1 HTS, MEKK2wt PB1 HTS, MEKK2mut PB1 HTS) | CHT block conf 34% | HEK293 MPD ctr inactive
CN(C)N1C(N)=C(C#N)C(c2ccc3c(c2)OCO3)C2=C1CC(C)(C)CC2=O (configuration not stated)	none
O=C(Nc1sc2c(c1C(=O)O)CCCC2)c1ccc(Cl)cc1	CHT block -6.3 | CHT block conf 53% | HEK293 MPD ctr inactive
CC(=O)c1ccc(OCCCC(=O)Nc2nnc(C3CC3)s2)cc1	none (no result: CHT PAM, CHT block, MEKK3 PB1 HTS, MEKK2wt PB1 HTS, MEKK2mut PB1 HTS)
CC(NC(=O)C1c2ccccc2Oc2ccccc21)C1CCCO1 (configuration not stated)	CHT block -5.7 | CHT block conf 68% | HEK293 MPD ctr inactive
O=C(NCc1cccnc1)Nc1cccc(NC(=O)NCc2cccnc2)c1	none
Cc1cc(C)c(S(=O)(=O)c2ccc(Cl)cc2C)c(Cl)n1	none
NC(=O)c1ccc(NCCc2ccccc2)c([N+](=O)[O-])c1	CHT block -5 | CHT block conf inactive | HEK293 MPD ctr inactive
Cc1cc(OCc2cc(C(=O)N(C)C3CCOC3)no2)cc(C)c1Cl (configuration not stated)	none
CN1C(=O)CC(c2ccccc2)CC1=O	CHT block -13 (no result: MEKK3 PB1 HTS, MEKK2wt PB1 HTS, MEKK2mut PB1 HTS) | CHT block conf inactive | HEK293 MPD ctr inactive
COc1cc(OC)cc(-c2nc3ccccc3c(=O)n2OC(=O)c2ccccc2C)c1	none
O=c1ccc(N=Nc2ccccc2)ccc1O	none
COc1cc(CNCCc2ccc(S(N)(=O)=O)cc2)ccc1OCC(=O)NC1CCCCC1	none
C/C(CC(=O)Nc1ccc2c(c1)OCCO2)=N\NC(=O)COc1ccc(Cl)c(C)c1	none
CCSc1nnc2n1C(C)(C)Cc1ccccc1-2	CHT block -5 (no result: MEKK3 PB1 HTS, MEKK2wt PB1 HTS, MEKK2mut PB1 HTS) | CHT block conf 41% | HEK293 MPD ctr inactive
COc1cccc(N2CCN(C(c3ccccn3)c3nnnn3C(C)(C)C)CC2)c1 (configuration not stated)	CHT block -5 (no result: SUMO Mot1 rescue) | CHT block conf inactive | HEK293 MPD ctr inactive
CCc1cc(C(=O)Cc2nc3ccccc3[nH]2)c(O)cc1O	none
Cn1c(CCNC(=O)c2cccs2)n[nH]c1=S	CHT block -6.8 | CHT block conf inactive | HEK293 MPD ctr inactive
CCCc1cc(=O)n2[nH]c(C)c(-c3ccccc3)c2n1	CHT block -5.8 | CHT block conf inactive | HEK293 MPD ctr inactive
O=C(Nc1ccccc1)c1ccc(=O)n(Cc2ccc(F)c(F)c2)c1	CHT block -6.4 | CHT block conf inactive | HEK293 MPD ctr inactive
CCC(=O)c1ccc2ncccc2c1	none
COc1ccc(Cl)cc1NC(=O)CCNC(=O)OCc1ccccc1	none
CN1CCN(CCNC(=O)c2ccc3nc(-c4ccc(F)cc4)c(-c4ccc(F)cc4)nc3c2)CC1	CHT block -12 | CHT block conf 8.4% | HEK293 MPD ctr inactive
CCCc1cc(C(=O)Cc2ccc(F)cc2)c(O)cc1O	CHT block -6.5 | CHT block conf 62% | HEK293 MPD ctr inactive
C/C(=N\NC(=O)COc1cc(C)cc(C)c1)c1cccc(NC(=O)C2CCC2)c1	none
